Assay results reported in PubChem BioAssay.
Activity calls are given as the source filed them.

Legend:
Albumin (Bos taurus) = Albumin (Bos taurus) (UniProt P02769); test: compounds binding labelled BSA control protein – biochemical, small-molecule microarray, Alexa647 label, 635/667 nm fluorescence, artefact control for SMM control protein annotation, profiling panel (AID 1118); details: BSA-A647 binding, fluorescence 635 nm, higher = more signal;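 also: score merges 667 nm emission intensity and signal-to-noise per printed compound spot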
[1] = probe aXIP binding to arrayed compounds – biochemical, NeuroSMM set, 635/667 nm fluorescence, primary screen (AID 1119); details: small-molecule microarray, higher = more signal, called active from +8 up or from −8 down;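 also: probe is the protein aXip251-270 applied at 1 µg/mL to compound-printed slides; binding of probe to printed compounds measured as 667 nm fluorescence plus signal to noise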
[2] = probe aNOTCH3 binding on compound microarray – biochemical, small-molecule microarray, 635/667 nm fluorescence, primary screen (AID 1120); details: higher = more signal;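 also: probe is a biotin-tagged antibody raised against NOTCH3 rather than NOTCH3 protein; score merges spot fluorescence near 667 nm with spot signal to noise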
[3] = probe aNOTCH2 binding on compound microarray – biochemical, small-molecule microarray, 635/667 nm fluorescence, primary screen (AID 1121); details: higher = more signal;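 also: score merges feature fluorescence read at 667 nm with its signal to noise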
[4] = target: Carbonic anhydrase 2 (Homo sapiens) (UniProt P00918); test: compounds binding carbonic anhydrase 2 – biochemical, small-molecule microarray, Alexa647-labelled CAII, profiling panel (AID 1122); details: CAII-A647 binding fluorescence, higher = more signal
[5] = COS7 lysate on small-molecule microarray, probe aHis, 635 nm (AID 1123); details: COS7 cell lysate, fluorescence, higher = more signal;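 also: z-score combines 667nm fluorescence intensity with signal-to-noise per printed compound spot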
[6] = probe aLAP1 signal on lysate-treated microarray – cell lysate, small-molecule microarray, COS7 lysate, primary screen (AID 1124); details: probe aLAP1, fluorescence, higher = more signal;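 also: lysate comes from COS7 cells expressing LAP1 and is applied at 0.3 µg/mL; score merges spot fluorescence near 667 nm with signal-to-noise over triplicate slides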
Sam68 (KHDRBS1) = test: compounds binding KHDRBS1 protein – biochemical, small-molecule microarray, 635 nm fluorescence, primary screen (AID 1125); details: higher = more signal;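 also: score merges 667 nm channel intensity with signal to noise over triplicate slides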
[7] = system: Chordin-like protein 2 (CHRDL2); test: compounds binding chordin-like 2 – biochemical, small-molecule microarray, 635 nm fluorescence, primary screen (AID 1126); details: fluorescence 635 nm, higher = more signal;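 also: printed compound slides probed with Chrdl2 protein at 4 µg/mL for 1 h at 4 C; score merges 667 nm emission intensity with signal to noise over three replicate slides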
[8] = target: Concanavalin-A (Canavalia ensiformis) (UniProt P02866); test: compounds binding concanavalin A lectin – biochemical, small-molecule microarray, Alexa647 label, 635 nm, artefact control for SMM control protein annotation, primary screen (AID 1127); details: ConA-A647 binding fluorescence, higher = more signal;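 also: z combines 667 nm emission intensity with signal-to-noise across three replicate slides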
Chain of Concanavalin-A (Canavalia ensiformis) (P02866 whole entry, looked up): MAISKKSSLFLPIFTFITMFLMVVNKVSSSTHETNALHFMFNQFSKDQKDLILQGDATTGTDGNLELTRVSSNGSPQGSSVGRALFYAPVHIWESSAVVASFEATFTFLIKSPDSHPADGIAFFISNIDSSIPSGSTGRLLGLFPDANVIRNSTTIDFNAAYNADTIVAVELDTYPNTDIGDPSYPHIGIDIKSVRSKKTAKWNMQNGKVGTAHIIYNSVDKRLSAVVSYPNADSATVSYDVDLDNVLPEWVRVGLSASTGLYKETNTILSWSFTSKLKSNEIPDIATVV

Chain of Albumin (Bos taurus) (P02769 whole entry, looked up): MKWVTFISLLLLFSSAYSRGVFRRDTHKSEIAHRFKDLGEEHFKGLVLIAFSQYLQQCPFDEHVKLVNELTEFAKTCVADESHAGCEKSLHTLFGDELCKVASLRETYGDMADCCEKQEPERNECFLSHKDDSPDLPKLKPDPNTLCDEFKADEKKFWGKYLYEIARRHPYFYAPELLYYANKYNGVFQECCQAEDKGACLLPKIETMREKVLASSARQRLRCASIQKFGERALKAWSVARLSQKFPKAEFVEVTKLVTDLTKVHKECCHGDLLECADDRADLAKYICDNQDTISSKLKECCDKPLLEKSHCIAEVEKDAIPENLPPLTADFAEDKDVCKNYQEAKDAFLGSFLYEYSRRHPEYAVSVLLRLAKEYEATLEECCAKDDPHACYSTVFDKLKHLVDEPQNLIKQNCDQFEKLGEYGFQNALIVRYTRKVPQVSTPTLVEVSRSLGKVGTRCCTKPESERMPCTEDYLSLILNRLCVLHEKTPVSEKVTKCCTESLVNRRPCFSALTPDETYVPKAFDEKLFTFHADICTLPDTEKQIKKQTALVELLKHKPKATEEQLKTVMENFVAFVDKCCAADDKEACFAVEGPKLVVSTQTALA

| SMILES | composite z-score (Albumin (Bos taurus)) | composite Z-score [1] | composite z-score [2] | composite z-score [3] | composite z-score [4] | composite z-score [5] | composite z-score [6] | composite z-score (Sam68 (KHDRBS1)) | composite z-score [7] | composite z-score [8] |
| --- | --- | --- | --- | --- | --- | --- | --- | --- | --- | --- |
| COC(=O)[C@@]1(Cc2ccccc2CN=[N+]=[N-])N=C(c2ccc(OCCCO)cc2)O[C@H]1c1ccccc1 | 0.0186 | 0.951 (inactive) | 0.177 | 0.0919 | 0.645 | 2.52 | 0.717 | 0.711 | 0.4 | 0.686 |
| CCN(CC)c1ccc(N2CC=CC34O[C@@H]5C=CCCOC(=O)C5[C@H]3C(=O)N(CCO)[C@@H]4C2=O)cc1 (stereo not given in full) | 0.0715 | -0.296 (inactive) | -0.341 | -0.158 | 0.898 | -0.724 | 0.624 | -0.661 | -0.414 | -2.06 |
| COc1ccc(C#Cc2ccc3c(c2)[C@]2(C(=O)N3)[C@H](c3ccc(OCCO)cc3)N3[C@H](c4ccccc4)[C@H](c4ccccc4)OC(=O)[C@H]3[C@@H]2C(=O)N2CCc3cc(OC)c(OC)cc3C2)cc1 | 0.0867 | -0.487 (inactive) | 0.233 | -0.23 | 0.438 | 2.04 | 0.216 | 1.12 | 0.704 | 1.09 |
| COc1ccc(C(O)C2C=CC3C(=O)N(c4ccccc4)C(=O)C3N2Nc2ccccc2)cc1 (stereo not given) | 1.01 | -0.135 (inactive) | 0.331 | -0.0501 | 0.781 | 2.89 | 0.326 | 1.17 | -0.154 | 1.14 |
| C=CCOC(=O)[C@H]1[C@@H]2C(=O)O[C@@H](c3ccccc3)[C@@H](c3ccccc3)N2[C@@H](c2ccc(OCCOC(=O)[C@H]3C[C@H]4C(=O)N[C@@H](CCCCNC(C)=O)C(=O)N4[C@H]3c3cccc(OCCO)c3)cc2)[C@]12C(=O)Nc1ccc(I)cc12 | -0.371 | 1.97 (inactive) | -0.366 | -0.354 | 0.605 | 1.47 | 0.353 | 1.25 | 0.736 | 1.12 |
| CCOC(=O)C1=CCC(c2ccccc2)N(S(=O)(=O)c2ccc([N+](=O)[O-])cc2)C1 (stereo not given) | 0.193 | -0.275 (inactive) | -0.0077 | -0.108 | 0.0862 | 1.07 | 0.173 | 0.439 | 0.0332 | -0.104 |
| COCCOC(=O)N1C(=O)[C@@]2(c3cc(C#CC4=CCCCC4)ccc31)[C@H](C(=O)N1CCCCCCC1)[C@H]1C(=O)O[C@H](c3ccccc3)[C@H](c3ccccc3)N1[C@@H]2c1ccc(OCCO)cc1 | -0.0202 | 0.196 (inactive) | 0.677 | 0.0424 | 0.399 | 0.387 | 0.722 | 0.865 | 0.652 | 1.11 |
| COc1ccc([Si](C)(C)[C@@H]2[C@@H](CCn3cc([C@H](O)c4ccccc4)nn3)O[C@]3(C(=O)N(c4ccccc4)c4ccccc43)[C@H]2C)cc1 | -0.591 | -0.424 (inactive) | -0.145 | -0.131 | 0.0028 | 0.233 | -0.232 | 0.548 | -0.063 | 0.503 |
| C=C(C(=O)CC[C@H](OC(=O)c1ccccc1-c1ccccc1C(=O)O)c1ccccc1OCCO)C(C)C | 0.0198 | 0.292 (inactive) | -0.0035 | -0.176 | 0.52 | 0.559 | -0.0566 | 0.974 | 0.0958 | -0.138 |
| CCOC(=O)C[C@H]1[C@H](OC(=O)c2ccccc2-c2ccccc2)[C@@H](NC(=O)c2ccc3ccccc3n2)c2cc(OCCCO)ccc2N1C(=O)c1ccccc1 | -0.321 | 0.311 (inactive) | 0.038 | -0.14 | 0.286 | 0.824 | -0.0982 | 1.33 | 0.374 | 0.37 |
| CC(C)C(CO)N1C(=O)[C@@H]2[C@H]3C(=O)OCC=C[C@H]3OC23C=CCN(C(C)(C)C)C(=O)[C@@H]13 (stereo not given in full) | -0.0498 | -0.343 (inactive) | -0.252 | -0.168 | 0.409 | -0.843 | -0.495 | -1.41 | -0.109 | 0.0282 |
| COc1ccc([Si](C)(C)[C@H]2[C@H](CC(=O)N3Cc4ccccc4C[C@H]3CO)O[C@@]3(C(=O)N(Cc4ccc(N5C(=O)c6cccc7cccc5c67)cc4)c4ccccc43)[C@@H]2C)cc1 | 0.502 | 0.858 (inactive) | -0.0647 | -0.207 | 0.376 | 0.822 | 0.295 | 1.3 | 1.13 | 1.08 |
| CO[C@H]1O[C@H](CO)[C@@H](OC(=O)c2ccc(Br)cc2)[C@@H]2OC(=O)[C@H](Cc3ccccc3)C/C=C/C[C@@H](Cc3ccccc3)C(=O)O[C@@H]12 | 0.776 | 0.726 (inactive) | 0.0971 | -0.15 | 0.704 | 0.186 | 1.07 | -0.148 | 0.136 | 0.599 |
| CC(C)C(=C=CC[C@@H](O)c1cccc(OCCO)c1)C[C@@H](O)c1ccccn1 | 0.0608 | -0.259 (inactive) | -0.0362 | -0.123 | 0.26 | -0.293 | 0.726 | -0.228 | -0.377 | -0.155 |
| COCCOC(=O)N1C(=O)[C@@]2(c3cc(C#CCCO)ccc31)[C@H](c1ccccc1OCCO)N1[C@H](c3ccccc3)[C@H](c3ccccc3)OC(=O)[C@H]1[C@@H]2C(=O)N1CCCCCCC1 | 0.86 | 0.358 (inactive) | 1.39 | 0.333 | 0.761 | 3.2 | 0.796 | 1.29 | 1.05 | 1.11 |
| CO[C@H]1O[C@H](CO)[C@@H](OC(=O)CCc2ccccc2)[C@H](OC(=O)c2cc3ccccc3[nH]2)[C@H]1OC(=O)c1cc2ccccc2[nH]1 | 0.777 | -0.134 (inactive) | -0.0284 | -0.223 | 0.68 | 0.78 | -0.206 | 1.22 | 0.453 | 1.09 |
| COC(=O)[C@@]1(Cc2ccc(OC)cc2)[C@H]2c3cc(C(=O)N4CCCC4)n(Cc4ccc(OC(F)(F)F)cc4)c3C[C@H]2CN1C(=O)c1ccccc1 | 0.943 | 0.308 (inactive) | 0.142 | 0.194 | -0.0687 | -0.0543 | -0.347 | -0.582 | -0.818 | 1.01 |
